The record followed here is paper PMC11006913.

Common to all, as to assay: PBM; 200 nM protein, PBS
What all share (details): dsDNA, one strand shown

The target of one assay is T1, VENTX (Homo sapiens, UniProt O95231 78-163, R121Q).
T1 sequence: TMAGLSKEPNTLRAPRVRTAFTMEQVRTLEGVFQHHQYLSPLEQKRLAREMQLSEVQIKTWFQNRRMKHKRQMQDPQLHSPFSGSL

Assay [1] deals with HOXC9 (Homo sapiens, UniProt P31274 178-260).
Assay [2] concerns the target HOXC9 (Homo sapiens, UniProt P31274 178-260, R193K).
Assay [3] deals with HOXC9 (Homo sapiens, UniProt P31274 178-260, R222W).
Chain of HOXC9 (Homo sapiens, UniProt P31274 178-260, R222W) (P31274 178-260 R222W): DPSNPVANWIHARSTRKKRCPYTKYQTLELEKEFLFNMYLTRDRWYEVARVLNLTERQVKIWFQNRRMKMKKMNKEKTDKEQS
For assay [4], the target named is HOXB9 (Homo sapiens, UniProt P17482 171-250, T197M).
Chain of HOXB9 (Homo sapiens, UniProt P17482 171-250, T197M) (P17482 171-250 T197M): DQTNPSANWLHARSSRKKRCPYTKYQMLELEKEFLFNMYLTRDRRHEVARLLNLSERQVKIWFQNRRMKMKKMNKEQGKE
In assay [5] the target is HOXC9 (Homo sapiens, UniProt P31274 178-260, K195R).
Chain of HOXC9 (Homo sapiens, UniProt P31274 178-260, K195R) (P31274 178-260 K195R): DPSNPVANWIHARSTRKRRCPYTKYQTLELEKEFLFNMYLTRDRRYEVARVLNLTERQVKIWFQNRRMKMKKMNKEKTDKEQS
Assay [6] has as its target HOXC10 (Homo sapiens, UniProt Q9NYD6 254-340).
The target of the next assay is ALX4 (Homo sapiens, UniProt Q9H161 200-286, Q225E).
Chain of ALX4 (Q9H161 200-286 Q225E): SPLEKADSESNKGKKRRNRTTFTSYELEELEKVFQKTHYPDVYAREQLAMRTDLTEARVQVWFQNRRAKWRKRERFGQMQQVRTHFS
Assay [7] addresses HOXB9 (Homo sapiens, UniProt P17482 171-250).
Assay [8] deals with HOXD13 (Homo sapiens, UniProt P35453 263-343, T313R).
Chain of HOXD13 (Homo sapiens, UniProt P35453 263-343, T313R) (P35453 263-343 T313R): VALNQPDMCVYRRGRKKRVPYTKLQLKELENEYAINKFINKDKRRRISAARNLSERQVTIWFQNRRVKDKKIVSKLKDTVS
Assay [9] deals with HOXD13 (Homo sapiens, UniProt P35453 263-343).
Chain of HOXD13 (Homo sapiens, UniProt P35453 263-343) (P35453 263-343): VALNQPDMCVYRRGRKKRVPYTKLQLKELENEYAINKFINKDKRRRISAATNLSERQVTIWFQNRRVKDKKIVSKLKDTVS
The target of assay [10] is HOXC10 (Homo sapiens, UniProt Q9NYD6 254-340, K271E).
Chain of HOXC10 (Homo sapiens, UniProt Q9NYD6 254-340, K271E) (Q9NYD6 254-340 K271E): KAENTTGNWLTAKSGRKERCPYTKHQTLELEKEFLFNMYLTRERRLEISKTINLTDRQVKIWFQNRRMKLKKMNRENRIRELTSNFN
The target of assay [11] is HOXD13 (Homo sapiens, UniProt P35453 263-343, T313A).
Chain of HOXD13 (Homo sapiens, UniProt P35453 263-343, T313A) (P35453 263-343 T313A): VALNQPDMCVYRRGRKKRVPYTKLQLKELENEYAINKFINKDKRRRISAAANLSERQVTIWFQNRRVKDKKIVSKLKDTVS
For assay [12], the target named is HOXB9 (Homo sapiens, UniProt P17482 171-250, R186Q).
Chain of HOXB9 (Homo sapiens, UniProt P17482 171-250, R186Q) (P17482 171-250 R186Q): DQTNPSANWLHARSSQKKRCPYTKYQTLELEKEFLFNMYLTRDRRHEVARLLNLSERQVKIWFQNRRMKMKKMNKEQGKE
Assay [13] concerns the target HOXA4 (Homo sapiens, UniProt Q00056 201-287, W262R).
Assay [14] deals with HOXB6 (Homo sapiens, UniProt P17509 132-218, K202E).
Chain of HOXB6 (Homo sapiens, UniProt P17509 132-218, K202E) (P17509 132-218 K202E): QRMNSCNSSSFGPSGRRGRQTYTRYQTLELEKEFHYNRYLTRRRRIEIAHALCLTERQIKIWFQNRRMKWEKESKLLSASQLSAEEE
In assay [15] the target is HOXA4 (Homo sapiens, UniProt Q00056 201-287, R217L).
Chain of HOXA4 (Homo sapiens, UniProt Q00056 201-287, R217L) (Q00056 201-287 R217L): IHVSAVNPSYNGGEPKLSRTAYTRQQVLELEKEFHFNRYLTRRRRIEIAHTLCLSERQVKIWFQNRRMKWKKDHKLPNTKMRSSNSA
The target in assay [16] is HOXA4 (Homo sapiens, UniProt Q00056 201-287).
Chain of HOXA4 (Homo sapiens, UniProt Q00056 201-287) (Q00056 201-287): as the sequence (Q00056 201-287 R217L) above, with L17R counted along it
Assay [17] concerns the target HOXA4 (Homo sapiens, UniProt Q00056 201-287, W262F).
Assay [18] addresses HOXB6 (Homo sapiens, UniProt P17509 132-218).

Chain of HOXC9 (Homo sapiens, UniProt P31274 178-260, R193K) (P31274 178-260 R193K): as the sequence (P31274 178-260 R222W) above, with R16K, W45R counted along it
Chain of HOXC9 (Homo sapiens, UniProt P31274 178-260) (P31274 178-260): as the sequence (P31274 178-260 R222W) above, with W45R counted along it
Chain of HOXB9 (Homo sapiens, UniProt P17482 171-250) (P17482 171-250): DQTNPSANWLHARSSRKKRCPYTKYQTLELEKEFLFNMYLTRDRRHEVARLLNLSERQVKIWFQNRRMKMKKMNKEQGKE
Chain of HOXC10 (Homo sapiens, UniProt Q9NYD6 254-340) (Q9NYD6 254-340): as the sequence (Q9NYD6 254-340 K271E) above, with E18K counted along it
Chain of HOXB6 (Homo sapiens, UniProt P17509 132-218) (P17509 132-218): as the sequence (P17509 132-218 K202E) above, with E71K counted along it
Chain of HOXA4 (Homo sapiens, UniProt Q00056 201-287, W262R) (Q00056 201-287 W262R): as the sequence (Q00056 201-287 R217L) above, with L17R, W62R counted along it
Chain of HOXA4 (Homo sapiens, UniProt Q00056 201-287, W262F) (Q00056 201-287 W262F): as the sequence (Q00056 201-287 R217L) above, with L17R, W62F counted along it

In the case of CTAACGAG, the binding signal was 10.2 upbm affinity estimate (log intensity, higher = more binding, comparable within an allelic series) with VENTX; 10.9 upbm affinity estimate (log intensity, higher = more binding, comparable within an allelic series) with HOXC9 [1]; 10.8 upbm affinity estimate (log intensity, higher = more binding, comparable within an allelic series) with HOXC9 [2]; 10.1 upbm affinity estimate (log intensity, higher = more binding, comparable within an allelic series) with HOXC9 [3].
As for ATTTATTG, the binding signal with HOXB9 [4] is 9.87 upbm affinity estimate (log intensity, higher = more binding, comparable within an allelic series); with HOXC9 [5], 12.5 upbm affinity estimate (log intensity, higher = more binding, comparable within an allelic series); in the assay with HOXC10 [6], 12.4 upbm affinity estimate (log intensity, higher = more binding, comparable within an allelic series); in the assay with ALX4, 11.2 upbm affinity estimate (log intensity, higher = more binding, comparable within an allelic series); in the assay with HOXB9 [7], 11.9 upbm affinity estimate (log intensity, higher = more binding, comparable within an allelic series); with HOXC9 [1], 12.7 upbm affinity estimate (log intensity, higher = more binding, comparable within an allelic series). The binding signal is 10.9 upbm affinity estimate (log intensity, higher = more binding, comparable within an allelic series) with HOXD13 [8]; 12.6 upbm affinity estimate (log intensity, higher = more binding, comparable within an allelic series) in the assay with HOXC9 [2]; 12.2 upbm affinity estimate (log intensity, higher = more binding, comparable within an allelic series) with HOXD13 [9]; 11.7 upbm affinity estimate (log intensity, higher = more binding, comparable within an allelic series) with HOXC10 [10]; 12 upbm affinity estimate (log intensity, higher = more binding, comparable within an allelic series) with HOXD13 [11]; 11.6 upbm affinity estimate (log intensity, higher = more binding, comparable within an allelic series) with HOXB9 [12]. Also, in the assay with HOXC9 [3], the binding signal was 11.2 upbm affinity estimate (log intensity, higher = more binding, comparable within an allelic series).
With GGGATCCC, the binding signal is 8.56 upbm affinity estimate (log intensity, higher = more binding, comparable within an allelic series) in the assay with HOXB9 [4]; 9.85 upbm affinity estimate (log intensity, higher = more binding, comparable within an allelic series) in the assay with HOXA4 [13]; 9.54 upbm affinity estimate (log intensity, higher = more binding, comparable within an allelic series) in the assay with HOXC9 [5]; 9.02 upbm affinity estimate (log intensity, higher = more binding, comparable within an allelic series) in the assay with HOXB6 [14]; 9.68 upbm affinity estimate (log intensity, higher = more binding, comparable within an allelic series) with HOXA4 [15]; 8.21 upbm affinity estimate (log intensity, higher = more binding, comparable within an allelic series) in the assay with HOXB9 [7]. Besides, the binding signal was 9.51 upbm affinity estimate (log intensity, higher = more binding, comparable within an allelic series) with HOXC9 [1]; 9.56 upbm affinity estimate (log intensity, higher = more binding, comparable within an allelic series) with HOXC9 [2]; 9.71 upbm affinity estimate (log intensity, higher = more binding, comparable within an allelic series) with HOXA4 [16]; 8.25 upbm affinity estimate (log intensity, higher = more binding, comparable within an allelic series) with HOXB9 [12]; 9.68 upbm affinity estimate (log intensity, higher = more binding, comparable within an allelic series) in the assay with HOXC9 [3]; 9.89 upbm affinity estimate (log intensity, higher = more binding, comparable within an allelic series) in the assay with HOXA4 [17]. For the same sequence, the binding signal with HOXB6 [18] is 9.02 upbm affinity estimate (log intensity, higher = more binding, comparable within an allelic series).
On to ATTTATTA, for which the binding signal was 10.1 upbm affinity estimate (log intensity, higher = more binding, comparable within an allelic series) with HOXB9 [4]; 12.7 upbm affinity estimate (log intensity, higher = more binding, comparable within an allelic series) in the assay with HOXC9 [5]; 12.5 upbm affinity estimate (log intensity, higher = more binding, comparable within an allelic series) with HOXC10 [6]; 10 upbm affinity estimate (log intensity, higher = more binding, comparable within an allelic series) with HOXB6 [14]; 12 upbm affinity estimate (log intensity, higher = more binding, comparable within an allelic series) with HOXB9 [7]; 12.8 upbm affinity estimate (log intensity, higher = more binding, comparable within an allelic series) in the assay with HOXC9 [1]. Besides, the binding signal was 10.9 upbm affinity estimate (log intensity, higher = more binding, comparable within an allelic series) in the assay with HOXD13 [8]; 12.7 upbm affinity estimate (log intensity, higher = more binding, comparable within an allelic series) in the assay with HOXC9 [2]; 12 upbm affinity estimate (log intensity, higher = more binding, comparable within an allelic series) with HOXD13 [9]; 12 upbm affinity estimate (log intensity, higher = more binding, comparable within an allelic series) in the assay with HOXC10 [10]; 11.8 upbm affinity estimate (log intensity, higher = more binding, comparable within an allelic series) with HOXD13 [11]; 11.7 upbm affinity estimate (log intensity, higher = more binding, comparable within an allelic series) in the assay with HOXB9 [12]. Also, in the assay with HOXC9 [3], the binding signal is 11.3 upbm affinity estimate (log intensity, higher = more binding, comparable within an allelic series).
